36 sequences from the OligoGym collection can be followed below.
Further: reference of the scale not given here.

The target of one experiment is PRR3. Briefly: pooled miR-30 sensor sort-seq; sequence = guide strand. The conditions noted are these: shRNA.
TCCTTGTGAAAGCTTCCCCTGG came in with a sensor-assay potency score (higher = more potent) of -1.31.
Same read-out and setting: with TTTTTGGCAAAATGTCGGCAGA the figure was -1.27.
The same measure, in the same setting: the figure for TTGTCTTCCATAACCTGGGGGT is -0.114; for TCGAGGGTTTCTCTGTTCCTTG it is -0.785.
In turn, TTGATAAGAGACCAGCTTTTGA had a sensor-assay potency score (higher = more potent) of -1.38.
Same read-out and setting: the figure for TCAGTGGTCCCCTTGATCCTGG is -0.862; for TGATCCTGGAGGACCTCTGTGA it is -0.51; for TTTGTCTTCCATAACCTGGGGG it is 0.295.
In the case of TAACTCTGCACCAGTCACCCAA, the sensor-assay potency score (higher = more potent) was -0.887.
The same measure, in the same setting: with TTCTTGATAAGAGACCAGCTTT the figure was -0.745; with TCTGCATTGACTCCCCACCAAC, -1.61; with TAGGAAGTAACTCTGCACCAGT, -0.0951.

The target of another experiment is PRR5. Described as above. To be noted: shRNA.
In turn, TTCTGTCCCTCATAGAAGCGAA had a sensor-assay potency score (higher = more potent) of -1.06.
On the same count and under the same terms, with ATCCTCTAGCTTCACACTGAGG the figure was -1.85; with TCGTGGGGTACAGTCTGCTGGG, -0.767.
Same read-out and setting: the figure for TGTTGTAGCTCTTGGAGCGCAC is -0.639.
The same measure, in the same setting: with TCACTGAAGAAGAAGTCCCAGG the figure was -0.956; with ATCTCCGACACAGAGTGCCTGC, -0.984; with TGGTCCACCAGGTTCTCCGGGC, -0.928.
Regarding TCTAGCTTCACACTGAGGGTGA, the sensor-assay potency score (higher = more potent) amounted to 0.389.
Same read-out and setting: with TTGTGGATGCTGTTCCAGGTGG the figure was -1.05.
Still for that read-out and setting: the figure for TAGTCCTCAGTCACGCCCCTGG is -0.743; for TTCAGAATCCGAGTCCACGGAC it is -1.2.
The same measure, in the same setting: with TAGCTTCACACTGAGGGTGATG the figure was -1.08.

For another experiment, the target named is PRRX2. The description is as above. To be noted: shRNA.
TTCTTCTTCCGCTTGGCGGCGC came in with a sensor-assay potency score (higher = more potent) of -0.268.
Same read-out and setting: the figure for TAGGACTTGAGCAGCGAGGCAG is -0.751; for TAGGGTGGCACTGTGCTGTAGG it is 0.726; for TTTCTATTGCTGTCCACCCAGG it is -1.08.
Same read-out and setting: with TTGGCCTTGAGACGGAGGCTGG the figure was -0.803; with TTGGTTTTAATACACAAACTAA, -1.05; with TTTTCTATTGCTGTCCACCCAG, -0.328.
Same read-out and setting: the figure for TTCCTGCGGAACTTGGCGCGGC is -0.664; for TTGAGCAGCGAGGCAGAGCGGC it is -1.11.
On to ATAATCTGGACTCAGGGCGGTG, for which the sensor-assay potency score (higher = more potent) is -1.16.
On the same count and under the same terms, with TCGCTGAGGTTGACGCGCCGGG the figure was -1; with TAGGGGGACGAGGCTGTCCAGG, -1.31.
